PAFAH1B3 FP inh – PAFAH1B3 enzyme inhibitors, primary screen, biochemical, fluorescence polarization, human; Platelet-activating factor acetylhydrolase IB subunit alpha1 (Homo sapiens), Q15102; recombinant PAFAH1B3, FP-rhodamine probe; inhibition, % at 3.39 µM; actives 0.28% (n = 340,000); AID 492972, 2010;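 active = inhibition above the screen-wide average of all tested compounds plus 3 SD, cut at about 25% in these data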;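 note: 0% = enzyme with DMSO only and 100% = wells lacking PAFAH1B3 protein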
TCR-CD3 inh – inhibitors of human TCR-CD3 interaction, primary screen, biochemical, fluorescence, TAMRA-labeled TCR probe; inhibition, % at 9.4 µM; T-cell receptor (TCR); AID 651800, 2012; actives 0.37% (n = 360,000); in the data active = inhibition above about 19%;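 note: recombinant mutant TCR 2C K166C tagged with TAMRA read by polarization; 0% = receptor in buffer alone and 100% = receptor with positive control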
PAFAH1B2 inh – PAFAH1B2 enzyme inhibitors, primary screen, biochemical, fluorescence polarization, human. AID 492953, 2010. Platelet-activating factor acetylhydrolase IB subunit alpha2 (Homo sapiens), P68402. recombinant PAFAH1B2, FP-rhodamine activity probe. inhibition, % at 3.39 µM. actives 1.2% (n = 340,000);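 active = inhibition above the mean of all tested compounds plus 3 SD, cut at about 24% in these data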;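 note: 0% = enzyme with DMSO and 100% = wells lacking PAFAH1B2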
pPAFAH inh – pPAFAH enzyme inhibitors, primary screen, biochemical, fluorescence polarization, human; actives 1.5% (n = 330,000); inhibition, % at 3.39 µM; recombinant pPAFAH, FP-rhodamine probe fluorescence polarization; AID 463082, 2010;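 active = inhibition above the mean inhibition across the screen plus 3 SD, cut at about 25% in these data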;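 note: inhibitors block binding of the rhodamine activity-based probe so polarization drops; 0% = enzyme with DMSO and 100% = wells lacking pPAFAH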
Target sequence (Q13093 whole entry, looked up): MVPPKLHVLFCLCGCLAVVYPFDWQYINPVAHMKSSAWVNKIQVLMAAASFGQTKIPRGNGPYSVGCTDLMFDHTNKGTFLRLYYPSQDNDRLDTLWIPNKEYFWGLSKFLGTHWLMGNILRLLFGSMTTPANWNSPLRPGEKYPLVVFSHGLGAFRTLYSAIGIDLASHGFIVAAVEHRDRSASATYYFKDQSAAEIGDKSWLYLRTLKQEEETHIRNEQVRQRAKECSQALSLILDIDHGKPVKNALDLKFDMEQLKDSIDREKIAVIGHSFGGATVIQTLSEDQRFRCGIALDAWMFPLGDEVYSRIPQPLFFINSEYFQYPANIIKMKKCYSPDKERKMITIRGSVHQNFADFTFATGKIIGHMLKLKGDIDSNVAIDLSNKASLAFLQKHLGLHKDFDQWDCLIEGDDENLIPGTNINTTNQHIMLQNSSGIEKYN
PAFAH2 FP inh – PAFAH2 enzyme inhibitors, primary screen, biochemical, fluorescence polarization, human; inhibition, % at 3.39 µM; actives 0.99% (n = 340,000); Platelet-activating factor acetylhydrolase 2, cytoplasmic (Homo sapiens), Q99487; AID 492956, 2010; recombinant PAFAH2, FP-rhodamine activity probe;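 active = inhibition above the mean over all tested compounds plus 3 SD, cut at about 30% in these data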;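 note: inhibitors block probe labeling of enzyme so polarization drops; 0% = enzyme with DMSO and 100% = wells lacking PAFAH2 protein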
PAFAH2 FP conf – PAFAH2 enzyme inhibitors, confirmation, biochemical, fluorescence polarization, human. shares compounds with PAFAH2 FP inh. recombinant PAFAH2, FP-rhodamine activity probe. inhibition, % at 3.39 µM. actives 65% (n = 2,300);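 active = mean inhibition over three repeats above a set limit taken from the earlier primary screen, cut at about 30% in these data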;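 note: inhibitor blocks binding of rhodamine activity probe so polarization falls; 0% = enzyme with DMSO and 100% = wells lacking PAFAH2 protein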
* hit, by the source's call; · = no result given. Sampled rows, rich in hits. Any-hit rate of the full collection: about 2.7%.

SMILES	PAFAH1B3 FP inh	TCR-CD3 inh	PAFAH1B2 inh	pPAFAH inh	PAFAH2 FP inh	PAFAH2 FP conf
COC(=O)[C@]12C[C@H](CC(=O)NCc3cccs3)C(=O)N(Cc3ccccc3)C1=C[C@H](C(C)C)O[C@@H]2C1CC1	·	-3	·	·	·	·
CC(C)CCNC(=O)COC(=O)c1cc(Br)c(Br)s1	7	-8	-1	11	32*	17
CCOc1ccc(S(=O)(=O)Nc2ccc(C(=O)NCC3(N4CCCCC4)CCCCC3)cc2)cc1	-1	1	9	-5	-6	·
COc1ccc2cc(-c3ccccc3F)ncc2c1	0	-2	1	4	0	·
C=CCn1c(C)cc(C(=O)COC(=O)/C=C/c2ccc(OC)cc2)c1C	5	-1	4	8	62*	57*
O=C(N[C@H](C(=O)N1CCC[C@H]1C(=O)NC1CCCC1)c1ccccc1)C1CC1	·	-4	·	·	·	·
Cc1cc(=O)[nH]c(SCC(=O)Nc2nc(-c3ccccc3)cs2)n1	8	3	4	4	8	·
O=[N+]([O-])c1cc(Cl)c2cccnc2c1O	8	-1	-5	7	5	·
O=C(COC(=O)COc1ccccc1)Nc1cccc([N+](=O)[O-])c1	1	-9	-3	10	1	·
CN(C)S(=O)(=O)c1cccc(NC(=O)COC(=O)/C=C/c2ccco2)c1	2	4	3	3	55*	47*
O=c1c2c(nc3cc(-c4ccccc4)[nH]n13)CCS2	5	12	12	11	43*	4
COC(=O)c1ccc(-c2ccc(/C=N/NC(=O)Cc3nnc(N)s3)o2)cc1	11	1	0	7	43*	18
O=C(COC(=O)/C=C/c1ccco1)NCc1ccco1	17	0	11	4	37*	20
COc1cc2[nH]c(=O)n(C3CCCCC3)c(=O)c2cc1OC	2	0	9	4	2	·
Cc1ccc(NC(=O)COC(=O)c2ccc(CN3CCCC3=O)cc2)cc1C	9	7	0	·	92*	85*
C[C@@H]1COC(=O)[C@H](Cc2ccc(F)cc2)CC/C=C/C[C@@H](CC(=O)N[C@@H](CO)Cc2ccccc2)C(=O)N1	2	-2	11	0	0	·
Cc1ccc(CC2CC(=O)N(c3nc4ccccc4s3)C2=O)cc1 (stereo unspecified)	8	-1	12	3	-6	·
O=C1CC(c2ccccc2)CN1C(=O)c1cncc(Br)c1 (stereo unspecified)	-2	8	0	3	64*	61*
CCCc1cc(=O)[nH]c(SCC(=O)N2CC3(C)CC2CC(C)(C)C3)n1 (stereo unspecified)	7	3	22	1	36*	15
O=C(c1ccccc1)c1ccc(O)c(O)c1O	21	16	9	·	38*	42*
Cc1ccc(C(=O)ONc2ccc(N=O)cc2)cc1	-4	2	0	10	57*	52*
Cc1ccc(S(=O)(=O)N2CCCc3nc(-c4ccc(Br)cc4)ccc32)cc1	·	-6	·	·	·	·
COc1ccccc1CNS(=O)(=O)c1c(C(=O)N2CCCC2)c(C)n(C)c1C	6	4	11	3	0	·
Cc1ccc(-c2c(C#N)c(N)n3c(nc4ccccc43)c2C#N)cc1	5	3	5	13	46*	34*
Cc1sc2ncnc(SCc3ccc(C(=O)O)cc3)c2c1C	4	7	10	-2	6	·
O=C(COC(=O)c1cc2c(s1)CCCC2)Nc1ccc(Cl)cn1	2	-6	-3	0	30*	33*
CCOc1cc(C(=O)OCC(=O)Nc2c(C)cccc2C)ccc1OCC(=O)N1CCOCC1	2	5	1	13	50*	68*
OCC[C@H]1C[C@H](O)[C@@H](O)[C@@]2(OCc3ccccc32)O1	-2	0	0	5	3	·

Bioassay records deposited in PubChem by The Scripps Research Institute Molecular Screening Center.
